# Measured values published in PubChem BioAssay (NCI).
# About 79,000 compounds went through this panel and 15% of them were active in at least one assay; those are over-represented in the sample as a whole. Unmarked numbers belong to inactive results. The source made the active and inactive calls. No stated cut-off is given here; in the data, active means growth inhibition above about 70%; inactive means the rest.
# Tests used:
# [1] = NCI Yeast Anticancer Drug Screen. Data for the rad50 strain (AID 155);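 further: 0% = growth of vehicle-only cultures of the same strain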; conditions: S. cerevisiae rad50 strain growth inhibition, stronger effect = higher value
# Procedure, shortened: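 Cells are treated with compound, grown, and their growth is then scored against vehicle-only cultures of the same repair-deficient yeast strain.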
# [2] = NCI Yeast Anticancer Drug Screen. Data for the mec2-1 strain (AID 157); conditions: S. cerevisiae mec2-1 strain, stronger effect = higher value
# Procedure, shortened: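 Test agents were screened against the mec2-1 yeast strain, with defined DNA repair or cell cycle alteration. Growth was scored as inhibition against vehicle-only controls.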
# [3] = NCI Yeast Anticancer Drug Screen. Data for the sgs1 mgt1 strain (AID 161);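 further: 0% = growth of cultures given vehicle only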; conditions: S. cerevisiae sgs1 mgt1 strain, stronger effect = higher value
# Procedure, shortened: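 Read-out: growth inhibition vs vehicle controls. Cells: mutant yeast strain deficient in DNA damage repair.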
# [4] = NCI Yeast Anticancer Drug Screen. Data for the cln2 rad14 strain (AID 165);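 further: 0% = growth equal to vehicle treated cultures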; conditions: S. cerevisiae cln2 rad14 strain, stronger effect = higher value
# Procedure, shortened: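 Growth of compound-exposed yeast (cln2 rad14 genotype) measured and expressed as inhibition relative to vehicle.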
# [5] = NCI Yeast Anticancer Drug Screen. Data for the bub3 strain (AID 167); conditions: S. cerevisiae bub3 mutant strain, stronger effect = higher value
# Procedure, shortened: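 Part of a panel of yeast mutants defective in DNA damage repair or cell cycle regulation. Each strain is grown with compound, and inhibition is calculated relative to solvent-treated cultures.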
# [6] = NCI Yeast Anticancer Drug Screen. Data for the mlh1 rad18 strain (AID 175); conditions: S. cerevisiae mlh1 rad18 strain growth inhibition, stronger effect = higher value
# Procedure, shortened: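 In this whole-cell yeast screen, a strain with altered DNA damage repair is challenged with compound, and its growth is measured against matched vehicle-treated controls.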
# [7] = at 5.0 µM (retest, dose inferred, filed as 0.5)
# [8] = at 50.0 µM (retest, dose inferred, filed as 5.0)
SMILES,"growth inhibition [1, 7]","growth inhibition [1, 8]",growth inhibition ([1]; at 50.0 µM),"growth inhibition [2, 7]","growth inhibition [2, 8]",growth inhibition ([2]; at 50.0 µM),"growth inhibition [3, 7]","growth inhibition [3, 8]",growth inhibition ([3]; at 50.0 µM),"growth inhibition [4, 7]","growth inhibition [4, 8]",growth inhibition ([4]; at 50.0 µM),"growth inhibition [5, 7]","growth inhibition [5, 8]",growth inhibition ([5]; at 50.0 µM),"growth inhibition [6, 7]","growth inhibition [6, 8]",growth inhibition ([6]; at 50.0 µM)
CCC(C)n1c(C)nc2c(N)cc(C(F)(F)F)cc21 (configuration not stated),0%,11%,74% (active),3%,30%,95.8% (active),4%,38%,93.7% (active),1%,8%,98.8% (active),-4%,9%,98% (active),0%,28%,94.5% (active)
S=C(N/N=C/c1ccccn1)N1CCCCC1,99% (active),98% (active),89.3% (active),97% (active),99% (active),92.4% (active),98% (active),97% (active),91.8% (active),96% (active),99% (active),93% (active),98% (active),100% (active),92% (active),98% (active),99% (active),89.5% (active)
O=C(O)c1cc(Br)ccc1OCc1ccc(Cl)cc1,-1%,28%,43.9%,-1%,19%,51.2%,-7%,5%,58%,-13%,27%,79.4% (active),-8%,9%,-2.25%,-8%,12%,52.9%
COc1ccc(N2CCN(CC(O)COc3cc4c(c5c3CCCC5)CCCC4)CC2)cc1 (configuration not stated),15%,98% (active),45.4%,17%,98% (active),99% (active),22%,97% (active),54.7%,6%,98% (active),84.2% (active),13%,97% (active),92% (active),9%,96% (active),77.6% (active)
CN1C(=O)c2ccccc2C1(c1ccccc1)c1ccccc1,0%,90% (active),30.1%,2%,96% (active),14.8%,4%,98% (active),20.9%,13%,37%,43.1%,5%,62%,45.1%,15%,95% (active),56.9%
C1CCN(c2nc(N3CCOCC3)c3[nH]c(N4CCCCC4)nc3n2)CC1,1%,84% (active),35%,5%,90% (active),35.4%,2%,86% (active),46.4%,8%,49%,60.1%,0%,71% (active),49.6%,-2%,68%,36.5%
CCCCCCCCCCCCNC(=O)C[n+]1cccc(C(N)=O)c1,3%,88% (active),79% (active),-3%,90% (active),19.8%,-2%,97% (active),-2.6%,-6%,67%,36.4%,-9%,76% (active),50.8%,-1%,85% (active),51.4%
CCc1nc(N)nc(N)c1-c1ccc(N2CCCCC2)c([N+](=O)[O-])c1,3%,8%,31.3%,6%,4%,56.8%,1%,3%,13.3%,-6%,6%,72.2% (active),-1%,-2%,91.7% (active),-1%,0%,51%
O=C(O)CSc1ccc(N=C=S)cc1,-5%,96% (active),-8.1%,3%,91% (active),8.15%,9%,93% (active),-2.75%,-9%,69%,4.8%,-27%,95% (active),0.55%,37%,98% (active),-2.35%
CSCCC(NC(=O)C(CCSC)NS(=O)(=O)Cc1ccccc1)C(=O)O (configuration not stated),-6%,-4%,98.9% (active),-4%,-3%,99.6% (active),-6%,-6%,48.5%,-2%,-12%,98.7% (active),-4%,-3%,99.2% (active),-4%,-5%,99.2% (active)
O=C(CCCCN1CCN2c3ccccc3CCC2C1)c1ccccc1 (configuration not stated),-3%,51%,90.4% (active),2%,53%,70.9% (active),15%,80% (active),94.4% (active),-2%,39%,58.8%,1%,37%,53.8%,38%,83% (active),68.9%
CC(=O)NC1=C(Sc2ccc(C)cc2)C(=O)c2ccccc2C1=O,63%,98% (active),54.4%,96% (active),99% (active),10.1%,72% (active),95% (active),29.8%,35%,97% (active),-32.6%,67%,98% (active),42%,99% (active),99% (active),23.1%
Cc1ccc(Sc2ccc3ccccc3n2)cc1,2%,-34%,36%,-3%,46%,37.5%,15%,37%,50.2%,-18%,-24%,50.2%,1%,30%,67%,0%,18%,2.25%
C/C(=N/O)c1cccc(C(F)(F)F)c1,-150%,-146%,7.15%,-50%,-58%,14.3%,-64%,-63%,-6.55%,-63%,-84%,35.6%,-66%,-92%,34.6%,-128%,-127%,19.2%
NS(=O)(=O)c1ccc(N=Cc2c3ccccc3nc3cc(Cl)ccc23)cc1,10%,34%,46.4%,12%,28%,49.1%,16%,39%,53.1%,3%,12%,8.05%,19%,38%,27.6%,17%,38%,58.9%
COc1cc(/C=C2/N=C(c3ccccc3)N(C3=NNC4(C(=O)N3)c3ccccc3-c3ccccc34)NC2=O)ccc1O,4%,3%,36.5%,-1%,7%,-5.05%,6%,14%,7.55%,3%,1%,-46.6%,-2%,-7%,27.4%,-17%,11%,20.5%
COc1ccc(/C(C#N)=C/c2ccncc2)cc1,1%,28%,73.2% (active),-49%,14%,39.2%,-2%,28%,68%,4%,23%,46.4%,7%,67%,77.4% (active),-3%,28%,51.3%
Cc1ccc(S(=O)/C=C/S(=O)(=O)c2ccc(C)cc2)cc1 (configuration not stated),99% (active),99% (active),99.3% (active),99% (active),100% (active),99.6% (active),100% (active),100% (active),99.5% (active),98% (active),100% (active),99.5% (active),99% (active),100% (active),99.6% (active),100% (active),100% (active),99.5% (active)
CC(C)(C)OC(=O)NCCNC(=O)CN(CC(=O)O)C1CCCCC1N(CC(=O)O)CC(=O)O (configuration not stated),-16%,59%,50.4%,-7%,52%,62.3%,1%,46%,61.6%,-21%,46%,15.9%,0%,75% (active),66.2%,-10%,66%,74.5% (active)
